# The whole screen tested about 69,000 compounds, of which about 1,000 (1.4%) showed an effect of 50% or more. Many of the other results were omitted from the sample, so strong results are more common in it than they were.
# Tested on: Leishmania donovani
# Test: Leishmania intramacrophage assay
# Assay type: functional, organism-based
# Set-up: scale not given: in the data most compounds retested in dose-response had high values
compound,measurement,setting,value
COc1ccc(CN2CCCCC2c2n[nH]cc2-c2cc(C)no2)cc1.Cl (stereo unspecified),Percent Effect,"30.3 µM, […]",-16.67%
CCn1ncc2c1CCCC2NCc1cc(OC)cc(OC)c1 (stereo unspecified),Percent Effect,30 µM,1.972%
Cc1nccc(CNC(=O)NCCOc2ccc(F)c(F)c2)n1,Percent Effect,"30 µM, 30.03 µM",3.237%
Cc1cc(CNC(=O)NCCOc2ccc(F)c(F)c2)on1,Percent Effect,"30.3 µM, […]",0.6606%
Cc1nc(C2(O)CCCNCC2)sc1CCOc1ccc(F)c(F)c1.Cl (stereo unspecified),Percent Effect,"30.3 µM, […]",85.82%
Cc1nc(C2(O)CCCNCC2)sc1CCOc1ccc(F)cc1.Cl (stereo unspecified),Percent Effect,"30.3 µM, […]",8.294%
CC1(C(=O)NCc2cccnc2Oc2ccc(F)c(F)c2)CCCNC1 (stereo unspecified),Percent Effect,"30.3 µM, […]",-16.47%
CC(=O)NCc1nnn2c1CN(c1ncc(C)cn1)CCC2,Percent Effect,"30.3 µM, […]",22.68%
O=C(NC[C@]12COC[C@H]1CN(Cc1nccs1)C2)c1cscn1.O=C(O)C(F)(F)F,Percent Effect,"30.3 µM, […]",14.84%
COCC1c2c(cnn2C)CCN1C(=O)c1cc(C)on1.O=C(O)C(F)(F)F (stereo unspecified),Percent Effect,"30.3 µM, […]",13.09%
O=C1CC[C@H](C(=O)N(Cc2cccc(Br)c2)C2CC2)N1,Percent Effect,"30.3 µM, […]",50.36%
CC(C1CC1)N(C(=O)CNc1ccc(C#N)cc1)C1CC1 (stereo unspecified),Percent Effect,"30.3 µM, […]",26.89%
Cc1cc(N2CCN(C(=O)[C@@H]3C[C@@H]4C=C[C@H]3C4)CC2)nc2ccccc12,Percent Effect,"30.3 µM, […]",19.09%
NC(=O)C1CCN(S(=O)(=O)c2cnn(-c3ccccc3)c2)C1 (stereo unspecified),Percent Effect,"30.3 µM, […]",30.89%
Cc1cc(C(=O)NCc2cccnc2N2CCCC(O)C2)c(C)o1 (stereo unspecified),Percent Effect,"30.3 µM, […]",26.29%
CCCN1CC[C@@H]2[C@@H](CO[C@H]2CNC(=O)c2nccn2C)C1.O=C(O)C(F)(F)F,Percent Effect,"30.3 µM, […]",42.84%
Cc1cnc(C)c(N2CCCC(C/C=C/c3ccccc3)(C(=O)O)C2)n1 (stereo unspecified),Percent Effect,"30.3 µM, […]",12.4%
CS(=O)(=O)N1CCO[C@@H]2CN(C(=O)N3CCCC3)CC[C@@H]2C1,Percent Effect,"30.3 µM, […]",57.39%
COc1cccc(CN2C[C@@H]3COC[C@]3(CNC(=O)C3CC3)C2)c1.O=C(O)C(F)(F)F,Percent Effect,"30.3 µM, […]",43.72%
Cc1c(-c2c(-c3ccccc3)ncn2[C@@H](C(=O)O)[C@H](C)O)cnn1C,Percent Effect,"30.3 µM, […]",50.58%
Cc1ccccc1-n1cc(CNc2ncnc3c2CCNCC3)cn1,Percent Effect,"30.3 µM, […]",29.71%
CC(CNc1cncc(-n2cccn2)n1)N(C)c1ccccc1 (stereo unspecified),Percent Effect,"30 µM, 30.03 µM",31.44%
Cc1noc([C@H]2C[C@H]3CN(C(=O)C4CCOCC4)CC[C@@H]3O2)n1,Percent Effect,"30.3 µM, […]",60.92%
CCn1nccc1CN(C)C(=O)Cn1nc(C)cc1C,Percent Effect,"30.3 µM, […]",19.68%
CC(C)Cc1cc(C(=O)NCCn2nc3ccccn3c2=O)[nH]n1,Percent Effect,"30.3 µM, […]",7.621%
CCn1c(N)nc2cc(C(=O)NCCc3ccccc3F)cnc21,Percent Effect,"30.3 µM, […]",-34.47%
COc1ccccc1NCC(=O)NCc1scnc1C,Percent Effect,"30.3 µM, […]",29.29%
CN(Cc1ccsc1)C(=O)c1nc(N2CCCC2)ncc1Cl,Percent Effect,"30.3 µM, […]",20.2%
COCC(=O)N1CCCC(COc2ccccc2C)C1 (stereo unspecified),Percent Effect,"30.3 µM, […]",0.2743%
COc1ccccc1N1CCN(C(=O)CSCC2CC2)C(C)C1 (stereo unspecified),Percent Effect,"30.3 µM, […]",-23.1%
NC(=O)C1CCCN(S(=O)(=O)c2cnn(-c3ccccc3)c2)C1 (stereo unspecified),Percent Effect,"30.3 µM, […]",13.13%
c1ccc(Oc2ccc(OC34CCCN(CC3)C4)cc2)cc1 (stereo unspecified),Percent Effect,"30.3 µM, […]",89.06%
Cl.c1cc(CC2CCCNC2)nc(NCCc2cnccn2)c1 (stereo unspecified),Percent Effect,"30.3 µM, […]",2.895%
CCOc1ccc(CN(C)C(=O)c2nc(N3CCCC3)ncc2Cl)cc1,Percent Effect,"30.3 µM, […]",58.99%
CC(=O)N1C[C@H]2C3(CCN(S(C)(=O)=O)CC3)CC[C@@]2(C(=O)N(C)C)C1,Percent Effect,"30.3 µM, […]",-12.02%
CN(C)c1ncc(-c2cc(C(=O)N3CCCC3)n(CC3CC3)c2)cn1,Percent Effect,"30.3 µM, […]",-11.64%
CC(C)c1noc(-c2ccc(NCC3CCCOC3)nc2)n1 (stereo unspecified),Percent Effect,"30.3 µM, […]",22.02%
CCN1CCOCC12CCN(c1cnccn1)CC2.O=C(O)C(F)(F)F,Percent Effect,"30.3 µM, […]",19.49%
COc1ccccc1Nc1nc2c(C)nn(C)c2c(=O)n1C,Percent Effect,"30.3 µM, […]",-67.83%
COc1ccc(CN2CC[C@@H](O)[C@@H]2Cc2ccccc2)cc1.O=C(O)C(F)(F)F,Percent Effect,"30 µM, 30.03 µM",-18.25%
CC(C)CSCCN1CCCN(S(C)(=O)=O)CC1,Percent Effect,"30.3 µM, […]",6.004%
Cn1cc(C2CC(=O)NC23CCN(C(=O)c2cccnc2)CC3)cn1.O=C(O)C(F)(F)F (stereo unspecified),Percent Effect,"30.3 µM, […]",56.16%
Cc1noc2ncc(S(=O)(=O)Nc3cc(CC(C)(C)C)[nH]n3)cc12,Percent Effect,"30.3 µM, […]",32.33%
Cc1c(C)n(Cc2ccncc2)c2nc3c(c(N)c12)CCCCCC3,Percent Effect,"30.3 µM, […]",6.52%
CN(C)CCN1CC[C@@H]2[C@@H]1CCN2C(=O)c1cccc(Cl)c1,Percent Effect,"30.3 µM, […]",54.02%
CCCOc1cc(C)ccc1NC(=O)NCCNC(=O)C(C)C,Percent Effect,"30.3 µM, […]",-16.43%
COC(=O)CCc1c(C)nn(-c2nc(C)cc(=O)[nH]2)c1C,Percent Effect,"30 µM, 30.03 µM",-18.05%
CC(C)[C@H]1CN(CCCO)C[C@@H]1NC(=O)CCC(F)(F)F,Percent Effect,"30.3 µM, […]",-10.59%
COc1ccc2c(c1)OCC(Cc1ccc(C)nc1N)C2 (stereo unspecified),Percent Effect,"30.3 µM, […]",-0.8362%
Cc1nc(CN2CCO[C@H]3CN(C(=O)c4cccn4C)C[C@H]32)cs1,Percent Effect,"30.3 µM, […]",20.02%
Nc1cc(N2CCCC(COc3ccc(F)cc3)C2)ncn1 (stereo unspecified),Percent Effect,"30.3 µM, […]",1.04%
O=C(O)C(F)(F)F.c1ncn(Cc2cnc3n2CCN(Cc2ccsc2)CC3)n1,Percent Effect,"30 µM, 30.03 µM",-12.88%
CS(=O)(=O)CCNC(=O)N1CC2(CCCC2)c2ccccc21,Percent Effect,"30.3 µM, […]",0.5956%
CC(C)CCNC(=O)c1c(-n2cnnn2)sc2c1CCCC2,Percent Effect,"30.3 µM, […]",-26.12%
CO[C@H]1CN(C(=O)c2ccc(-c3ccccc3)[nH]2)CC[C@H]1N,Percent Effect,"30.3 µM, […]",45.29%
O=C(O)C(F)(F)F.O=C(c1cccc(Cl)c1)N1CC[C@H]2[C@H]1CCN2CC1CC1,Percent Effect,"30.3 µM, […]",23.02%
COc1ccc(C)cc1NC(=O)Nc1cnc(N2CCCC2)nc1,Percent Effect,"30.3 µM, […]",-0.2164%
CC(=O)N1CCC2(CC1)CN(C(=O)[C@@H]1CSCN1)c1ccc(Cl)cc12.O=C(O)C(F)(F)F,Percent Effect,"30.3 µM, […]",42.29%
O=C(c1ccc(F)c(F)c1)N1CCCCC1c1nc[nH]n1 (stereo unspecified),Percent Effect,"30.3 µM, […]",-8.926%
COc1ccc(C)cc1NC(=O)Nc1cnc(N2CCN(C)CC2)nc1,Percent Effect,"30 µM, 30.03 µM",50.02%
COc1ccc2nnc(C(=O)NC3CCCC3)nc2c1,Percent Effect,"30.3 µM, […]",8.289%
CCCS(=O)(=O)N1CCC2(CC1)CN(c1ccccn1)CCO2.O=C(O)C(F)(F)F,Percent Effect,"30 µM, 30.03 µM",10.12%
CS(=O)(=O)Cc1ccc(Cl)cc1NCc1ccccc1F,Percent Effect,"30.3 µM, […]",17.75%
CS(=O)(=O)Cc1ccccc1NCc1cc(Cl)ccc1Cl,Percent Effect,"30.3 µM, […]",50.41%
CS(=O)(=O)Cc1ccc(Cl)cc1NCc1cccc(F)c1F,Percent Effect,"30.3 µM, […]",15.72%
CC(O)CN1CCN(C(=O)c2ccc(N(C)C)nc2)CC1 (stereo unspecified),Percent Effect,"30 µM, 30.03 µM",21.97%

# From ChEMBL document CHEMBL3988442, “University of Dundee, Small-Polar-MMV Screening Library” (2021)
